Results filed as inconclusive are left out. Active and inactive are the calls of the source. Rule for the calls: active = hit-call score of the fitted dose curve at least 0.9, where 1 is the maximum; inconclusive = response in the unintended direction; inactive = score below 0.9.
Test system: not listed separately
Assay: ACEA_ER_AUC_viability: ACEA Biosciences xCELLigence Real-Time Cell Analysis on Estrogen Receptor Agonism for Viability (AID 2283782);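 note: hit means loss of impedance signal meaning reduced cell growth or viability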
Summary of the method: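 Continuous-exposure impedance cell analysis uses T-47D cells in charcoal-stripped serum, eight 1:4 dilutions topping at 100 uM final, biological duplicate. Area under the growth curve at 80 h is fitted against DMSO baseline.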

| Compound | outcome | AC50 |
| --- | --- | --- |
| CS(=O)(=O)OCCCCOS(C)(=O)=O | inactive | – |
| O=C(O)c1ccc(O)cc1 | inactive | – |
| COc1ccccc1N=Nc1c(S(=O)(=O)O)cc2cc(S(=O)(=O)O)cc(NC(C)=O)c2c1O | inactive | – |
| Nc1ccc(N)c2c1C(=O)c1ccccc1C2=O | inactive | – |
| C=CC(C)(O)CCC=C(C)C (configuration not stated) | inactive | – |
| Cc1cc(=O)oc2cc(N(C)C)ccc12 | inactive | – |
| COc1ccc(N=Nc2cc(C)c(N=Nc3ccc(S(=O)(=O)O)cc3)cc2OC)cc1 | inactive | – |
| CCCCCCCCc1ccc(S(=O)(=O)O)cc1 | inactive | – |
| [O-]n1ccccc1=S.[O-]n1ccccc1=S.[Zn+2] | – | 2.84 µM (active) |
| CCCCCCCCC=CCCCCCCCC1=NCCN1CCO | – | 10.9 µM (active) |
| CCCCC(CC)COC(=O)c1ccc(O)cc1 (configuration not stated) | – | 22.4 µM (active) |
| CC=Cc1ccc(OCC)c(O)c1 | inactive | – |
| CCc1cc(C(C)(C)C)c(O)c(C(C)(C)C)c1 | – | 81.8 µM (active) |
| CCOC(=O)c1ccc(N)cc1 | inactive | – |
| O=C1c2ccccc2C(=O)c2c(O)ccc(O)c21 | inactive | – |
| C=C[Si]1(C)O[Si](C)(C=C)O[Si](C)(C=C)O[Si](C)(C=C)O1 (configuration not stated) | – | 88 µM (active) |
| BrCc1cccc(Oc2ccccc2)c1 | inactive | – |
| CCc1cc(Cc2cc(CC)cc(C(C)(C)C)c2O)c(O)c(C(C)(C)C)c1 | – | 11.7 µM (active) |
| O=C(Nc1ccc2c(O)c(N=Nc3ccc(N=Nc4ccc(S(=O)(=O)O)cc4)cc3)c(S(=O)(=O)O)cc2c1)c1ccccc1 | inactive | – |
| CC(C)CCCCCCCCCCCCCCC(=O)O | – | 50 µM (active) |
| C=C1CC[C@H](O)C/C1=C/C=C1\CCC[C@]2(C)[C@@H]([C@H](C)/C=C/[C@H](C)C(C)C)CC[C@@H]12 | – | 79.1 µM (active) |
| CC=Cc1ccc(OC)c(OC)c1 | inactive | – |

Biological target: AR (gene 367) (UniProt P10275)
Sequence (P10275 whole entry, looked up): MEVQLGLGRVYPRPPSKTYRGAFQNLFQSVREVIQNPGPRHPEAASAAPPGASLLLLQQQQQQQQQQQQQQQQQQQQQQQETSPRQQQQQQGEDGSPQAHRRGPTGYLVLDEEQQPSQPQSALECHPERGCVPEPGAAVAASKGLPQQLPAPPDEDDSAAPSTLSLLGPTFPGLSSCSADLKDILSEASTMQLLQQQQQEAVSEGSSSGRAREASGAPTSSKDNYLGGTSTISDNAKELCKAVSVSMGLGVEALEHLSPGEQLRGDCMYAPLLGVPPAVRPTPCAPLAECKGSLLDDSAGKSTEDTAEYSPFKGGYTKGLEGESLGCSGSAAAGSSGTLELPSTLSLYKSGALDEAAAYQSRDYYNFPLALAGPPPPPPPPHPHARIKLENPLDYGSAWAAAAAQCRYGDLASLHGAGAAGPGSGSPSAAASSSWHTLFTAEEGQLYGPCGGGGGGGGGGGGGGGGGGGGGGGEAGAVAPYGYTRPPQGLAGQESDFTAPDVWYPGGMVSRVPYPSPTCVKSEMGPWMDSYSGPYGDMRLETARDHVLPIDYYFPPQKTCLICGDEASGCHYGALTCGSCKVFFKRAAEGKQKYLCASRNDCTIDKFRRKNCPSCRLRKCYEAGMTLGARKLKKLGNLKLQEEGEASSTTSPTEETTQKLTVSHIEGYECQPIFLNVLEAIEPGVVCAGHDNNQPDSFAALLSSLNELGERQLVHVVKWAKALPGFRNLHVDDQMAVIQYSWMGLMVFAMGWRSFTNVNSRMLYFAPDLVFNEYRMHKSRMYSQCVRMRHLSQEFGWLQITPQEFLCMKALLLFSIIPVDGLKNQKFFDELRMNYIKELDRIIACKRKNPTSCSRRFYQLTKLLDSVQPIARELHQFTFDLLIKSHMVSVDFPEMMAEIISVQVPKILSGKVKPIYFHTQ
Assay: ACEA_AR_antagonist_80hr: ACEA Biosciences xCELLigence Real-Time Cell Analysis on Androgen Receptor Antagonism for Proliferation (AID 2283787);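 note: 22Rv1 human prostate cancer cells with growth followed by electrical impedance; hits lower the impedance growth signal relative to DMSO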
Summary of the method: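 Using 22Rv1 cells held in assay medium, we dosed compounds (100 uM maximum final, 1:4 serial, eight points, 0.5% DMSO at top) and recorded cell-electrode impedance; the 80 hr timepoint was analyzed against DMSO.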

| Compound | AC50 | outcome |
| --- | --- | --- |
| Nc1ccc(N)c2c1C(=O)c1ccccc1C2=O | 16.6 µM (active) | – |
| CCOC(=O)[C@@H](C)Oc1ccc(Oc2nc3ccc(Cl)cc3o2)cc1 | 3.55 µM (active) | – |
| CCCCCCCCC=CCCCCCCCC1=NCCN1CCO | – | inactive |
| BrCc1cccc(Oc2ccccc2)c1 | – | inactive |
| CCc1cc(Cc2cc(CC)cc(C(C)(C)C)c2O)c(O)c(C(C)(C)C)c1 | 24.1 µM (active) | – |
